Holding throughout (parameters): scale not given: direction of the effect not stated beside the values
Assay [1] concerns the target Protein translocase subunit SecA (Escherichia coli (strain K12)) (UniProt P10408). In words: Assay to Identify E. coli SecA ATPase Inhibitors. The class given is functional. To be noted: 30 µM.
The target in assay [2] is T1, Ubiquitin-activating enzyme e1, putative (Leishmania donovani (strain BPK282A1)) (UniProt E9BSI1).
T1 sequence (whole entry): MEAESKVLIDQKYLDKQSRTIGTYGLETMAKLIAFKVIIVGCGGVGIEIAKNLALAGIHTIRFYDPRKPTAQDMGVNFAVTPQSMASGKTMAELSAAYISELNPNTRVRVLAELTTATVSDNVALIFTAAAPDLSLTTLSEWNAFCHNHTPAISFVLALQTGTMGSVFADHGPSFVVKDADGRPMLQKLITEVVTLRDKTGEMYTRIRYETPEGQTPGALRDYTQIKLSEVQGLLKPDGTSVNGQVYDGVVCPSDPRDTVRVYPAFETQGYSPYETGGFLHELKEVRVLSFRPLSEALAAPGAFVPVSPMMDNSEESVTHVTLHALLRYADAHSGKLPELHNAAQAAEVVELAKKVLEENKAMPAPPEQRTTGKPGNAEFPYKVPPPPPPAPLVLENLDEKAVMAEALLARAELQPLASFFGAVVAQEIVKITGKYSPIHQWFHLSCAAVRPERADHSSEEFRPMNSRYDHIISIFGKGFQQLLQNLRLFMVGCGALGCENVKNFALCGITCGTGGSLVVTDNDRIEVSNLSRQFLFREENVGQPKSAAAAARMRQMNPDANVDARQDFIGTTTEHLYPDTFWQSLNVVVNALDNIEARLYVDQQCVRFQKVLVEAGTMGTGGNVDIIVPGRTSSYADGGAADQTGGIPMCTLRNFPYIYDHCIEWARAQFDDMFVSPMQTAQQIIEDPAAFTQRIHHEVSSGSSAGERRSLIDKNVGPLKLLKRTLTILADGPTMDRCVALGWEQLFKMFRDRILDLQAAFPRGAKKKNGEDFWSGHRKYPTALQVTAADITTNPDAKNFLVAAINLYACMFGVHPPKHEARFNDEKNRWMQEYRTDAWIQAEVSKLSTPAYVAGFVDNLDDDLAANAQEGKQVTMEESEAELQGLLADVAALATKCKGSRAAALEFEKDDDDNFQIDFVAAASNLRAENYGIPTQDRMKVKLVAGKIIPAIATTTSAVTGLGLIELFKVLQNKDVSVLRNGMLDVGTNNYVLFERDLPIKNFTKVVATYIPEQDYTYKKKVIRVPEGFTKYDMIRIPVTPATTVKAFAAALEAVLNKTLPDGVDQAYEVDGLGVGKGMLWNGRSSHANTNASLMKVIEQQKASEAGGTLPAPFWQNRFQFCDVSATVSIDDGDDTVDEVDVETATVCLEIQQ
In words: Leishmania donovani Ubiquitin Activating Enzyme (LdE1). It is filed as functional. Particulars: 30 µM.

For assay [3], the target named is AMP-activated protein kinase, AMPK (Homo sapiens) (UniProt P54646+O43741+P54619+Q9UGJ0+Q9Y478+Q13131+Q9UGI9). In words: AMP-dependent Kinase enzyme assay. An in vitro enzyme assay that detects ADP turnover that is directly proportional to AMPK activity. This uses naive AMPK that is activated during the assay with MK-8722. The class given is functional. Particulars: 30 µM.

In assay [4] the target is Sialic acid-binding Ig-like lectin 9 (Homo sapiens) (UniProt Q9Y336). In words: Hs-Siglec9 ALPHAscreen SOP 20170721. Particulars: 10 µM. (Bead proximity is the source of the signal in Alpha formats.)
Sialic acid-binding Ig-like lectin 9 (Homo sapiens), sequence (Q9Y336 whole entry): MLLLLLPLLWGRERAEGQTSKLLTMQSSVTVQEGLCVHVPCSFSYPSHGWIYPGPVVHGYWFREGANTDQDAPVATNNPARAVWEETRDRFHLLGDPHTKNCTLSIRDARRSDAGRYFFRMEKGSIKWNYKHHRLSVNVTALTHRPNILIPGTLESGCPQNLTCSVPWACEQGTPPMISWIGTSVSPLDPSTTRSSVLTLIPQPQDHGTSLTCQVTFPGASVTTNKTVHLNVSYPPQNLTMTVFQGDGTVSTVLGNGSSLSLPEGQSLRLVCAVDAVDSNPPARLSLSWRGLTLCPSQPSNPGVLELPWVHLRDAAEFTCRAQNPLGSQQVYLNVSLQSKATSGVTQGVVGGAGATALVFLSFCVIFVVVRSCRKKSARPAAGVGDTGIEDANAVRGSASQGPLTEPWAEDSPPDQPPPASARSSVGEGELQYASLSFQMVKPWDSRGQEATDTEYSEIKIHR
A further assay deals with Trypanosoma cruzi. In words: Trypanosoma cruzi phosphomannomutase and mannose-1-phosphate guanylyltransferase assay. The class given is functional. Particulars: 10 µM.
The target in assay [5] is T2, Arginase-2, mitochondrial (Homo sapiens) (UniProt P78540).
T2 sequence (whole entry): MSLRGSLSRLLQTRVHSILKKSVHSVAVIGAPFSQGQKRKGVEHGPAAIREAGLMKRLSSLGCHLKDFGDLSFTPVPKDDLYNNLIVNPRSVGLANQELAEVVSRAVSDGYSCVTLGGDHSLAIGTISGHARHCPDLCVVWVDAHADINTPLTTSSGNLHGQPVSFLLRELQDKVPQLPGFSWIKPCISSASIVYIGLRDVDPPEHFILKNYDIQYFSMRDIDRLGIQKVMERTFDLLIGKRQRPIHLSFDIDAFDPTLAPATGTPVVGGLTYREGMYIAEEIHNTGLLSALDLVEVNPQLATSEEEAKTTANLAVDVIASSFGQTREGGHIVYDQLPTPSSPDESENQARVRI
In words: in vitro enzyme assay to detect the production of urea directly proportional to the activity of Arginase II. Further: in the data most compounds retested in dose-response had high values. Particulars: 33.3 µM. It is filed as functional.

For assay [6], the target named is T3, Proteasome subunit beta (Trypanosoma cruzi) (UniProt O96673).
T3 sequence (whole entry): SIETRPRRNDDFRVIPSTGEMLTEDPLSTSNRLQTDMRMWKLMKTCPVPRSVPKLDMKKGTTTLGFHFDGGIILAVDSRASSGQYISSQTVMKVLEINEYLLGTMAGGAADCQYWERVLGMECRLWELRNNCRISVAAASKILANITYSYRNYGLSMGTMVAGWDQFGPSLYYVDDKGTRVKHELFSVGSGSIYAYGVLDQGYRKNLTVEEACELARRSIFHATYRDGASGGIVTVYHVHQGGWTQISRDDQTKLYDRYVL
In words: Trypanosoma cruzi proteasome chymotrypsin-like activity (TcProtChymo) assay. Further: in the data most compounds retested in dose-response had high values. It is filed as functional. To be noted: 9.37 µM.

The species named for the next assay is Homo sapiens. In words: To identify inhibition of the IFN signalling (Jak-Stat) pathway via expression of an eGFP reporter gene under the control of an IFN-stimulated response element (ISRE) containing MxA promoter. The class given is functional. Particulars: 30 µM. For orientation: Reporter assays use an easily measured gene product as a stand-in for the process of interest.

For assay [7], the target named is T4, Tyrosyl-tRNA synthetase, putative (Trypanosoma cruzi (strain CL Brener)) (UniProt Q4DSP6).
T4 sequence (whole entry): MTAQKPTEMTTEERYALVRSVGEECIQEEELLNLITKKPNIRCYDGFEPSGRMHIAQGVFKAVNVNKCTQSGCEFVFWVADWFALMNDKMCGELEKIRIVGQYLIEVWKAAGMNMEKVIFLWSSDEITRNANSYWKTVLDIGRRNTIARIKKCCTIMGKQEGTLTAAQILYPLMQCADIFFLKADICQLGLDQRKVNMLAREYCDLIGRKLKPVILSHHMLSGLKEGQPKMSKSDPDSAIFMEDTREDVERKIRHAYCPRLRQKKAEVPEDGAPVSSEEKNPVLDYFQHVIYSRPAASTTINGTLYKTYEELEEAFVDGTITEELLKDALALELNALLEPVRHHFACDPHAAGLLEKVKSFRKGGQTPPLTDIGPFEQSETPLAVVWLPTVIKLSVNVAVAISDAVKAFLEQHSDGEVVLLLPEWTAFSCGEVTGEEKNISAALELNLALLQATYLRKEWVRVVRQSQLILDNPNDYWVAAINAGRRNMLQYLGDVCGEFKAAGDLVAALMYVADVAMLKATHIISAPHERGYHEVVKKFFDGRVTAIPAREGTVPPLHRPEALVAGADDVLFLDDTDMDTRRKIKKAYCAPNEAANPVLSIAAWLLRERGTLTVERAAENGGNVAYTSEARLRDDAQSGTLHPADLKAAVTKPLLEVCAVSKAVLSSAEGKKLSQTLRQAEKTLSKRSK
In words: Trypanosoma cruzi tyrosyl tRNA synthetase (TcYRS) _High Tyrosine SOP. Further: in the data most compounds retested in dose-response had high values. The class given is functional. To be noted: 30 µM.

Assay [8] concerns the target T4, Tyrosyl-tRNA synthetase, putative (Trypanosoma cruzi (strain CL Brener)). In words: Trypanosoma cruzi tyrosyl tRNA synthetase (TcYRS) SOP. It is filed as functional. To be noted: 30 µM.
Assay [9] concerns the target Chromo domain-containing protein 1 (Saccharomyces cerevisiae (strain ATCC 204508 / S288c) (Baker's yeast)) (UniProt P32657). In words: ScCHD-1 Enzyme Inhibition Assay. Further: in the data most compounds retested in dose-response had high values. It is filed as functional. Particulars: 30 µM.

For some of these results: Entries with a potency or affinity are not part of this list.

The values below come from ChEMBL document CHEMBL3988442, “University of Dundee, Small-Polar-MMV Screening Library” (2021).

Protein translocase subunit SecA (Escherichia coli (strain K12)), sequence (P10408 whole entry): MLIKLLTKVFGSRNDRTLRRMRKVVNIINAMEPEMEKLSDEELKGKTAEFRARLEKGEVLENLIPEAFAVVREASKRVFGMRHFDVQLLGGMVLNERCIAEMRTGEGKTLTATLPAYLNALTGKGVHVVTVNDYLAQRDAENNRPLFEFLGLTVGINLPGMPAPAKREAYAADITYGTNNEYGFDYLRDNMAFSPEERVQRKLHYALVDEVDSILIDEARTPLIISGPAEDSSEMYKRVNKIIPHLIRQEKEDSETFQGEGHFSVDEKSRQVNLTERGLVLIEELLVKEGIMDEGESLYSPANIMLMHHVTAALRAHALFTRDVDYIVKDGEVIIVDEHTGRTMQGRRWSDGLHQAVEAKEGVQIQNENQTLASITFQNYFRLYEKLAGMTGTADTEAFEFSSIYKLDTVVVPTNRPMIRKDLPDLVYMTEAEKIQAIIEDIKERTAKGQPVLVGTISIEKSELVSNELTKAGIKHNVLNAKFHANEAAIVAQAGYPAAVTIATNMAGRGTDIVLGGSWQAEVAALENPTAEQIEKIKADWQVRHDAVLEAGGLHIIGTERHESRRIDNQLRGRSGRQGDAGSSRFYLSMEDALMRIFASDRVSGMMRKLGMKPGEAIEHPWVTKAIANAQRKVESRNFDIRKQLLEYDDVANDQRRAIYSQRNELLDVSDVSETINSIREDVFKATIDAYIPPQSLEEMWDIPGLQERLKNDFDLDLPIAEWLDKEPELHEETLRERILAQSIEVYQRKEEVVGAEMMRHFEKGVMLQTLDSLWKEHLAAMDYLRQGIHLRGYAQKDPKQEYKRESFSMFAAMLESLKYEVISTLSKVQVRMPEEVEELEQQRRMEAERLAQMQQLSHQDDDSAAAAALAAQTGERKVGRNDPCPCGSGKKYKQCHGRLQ
Chromo domain-containing protein 1 (Saccharomyces cerevisiae (strain ATCC 204508 / S288c) (Baker's yeast)), sequence (P32657 whole entry, the tested form may be a part): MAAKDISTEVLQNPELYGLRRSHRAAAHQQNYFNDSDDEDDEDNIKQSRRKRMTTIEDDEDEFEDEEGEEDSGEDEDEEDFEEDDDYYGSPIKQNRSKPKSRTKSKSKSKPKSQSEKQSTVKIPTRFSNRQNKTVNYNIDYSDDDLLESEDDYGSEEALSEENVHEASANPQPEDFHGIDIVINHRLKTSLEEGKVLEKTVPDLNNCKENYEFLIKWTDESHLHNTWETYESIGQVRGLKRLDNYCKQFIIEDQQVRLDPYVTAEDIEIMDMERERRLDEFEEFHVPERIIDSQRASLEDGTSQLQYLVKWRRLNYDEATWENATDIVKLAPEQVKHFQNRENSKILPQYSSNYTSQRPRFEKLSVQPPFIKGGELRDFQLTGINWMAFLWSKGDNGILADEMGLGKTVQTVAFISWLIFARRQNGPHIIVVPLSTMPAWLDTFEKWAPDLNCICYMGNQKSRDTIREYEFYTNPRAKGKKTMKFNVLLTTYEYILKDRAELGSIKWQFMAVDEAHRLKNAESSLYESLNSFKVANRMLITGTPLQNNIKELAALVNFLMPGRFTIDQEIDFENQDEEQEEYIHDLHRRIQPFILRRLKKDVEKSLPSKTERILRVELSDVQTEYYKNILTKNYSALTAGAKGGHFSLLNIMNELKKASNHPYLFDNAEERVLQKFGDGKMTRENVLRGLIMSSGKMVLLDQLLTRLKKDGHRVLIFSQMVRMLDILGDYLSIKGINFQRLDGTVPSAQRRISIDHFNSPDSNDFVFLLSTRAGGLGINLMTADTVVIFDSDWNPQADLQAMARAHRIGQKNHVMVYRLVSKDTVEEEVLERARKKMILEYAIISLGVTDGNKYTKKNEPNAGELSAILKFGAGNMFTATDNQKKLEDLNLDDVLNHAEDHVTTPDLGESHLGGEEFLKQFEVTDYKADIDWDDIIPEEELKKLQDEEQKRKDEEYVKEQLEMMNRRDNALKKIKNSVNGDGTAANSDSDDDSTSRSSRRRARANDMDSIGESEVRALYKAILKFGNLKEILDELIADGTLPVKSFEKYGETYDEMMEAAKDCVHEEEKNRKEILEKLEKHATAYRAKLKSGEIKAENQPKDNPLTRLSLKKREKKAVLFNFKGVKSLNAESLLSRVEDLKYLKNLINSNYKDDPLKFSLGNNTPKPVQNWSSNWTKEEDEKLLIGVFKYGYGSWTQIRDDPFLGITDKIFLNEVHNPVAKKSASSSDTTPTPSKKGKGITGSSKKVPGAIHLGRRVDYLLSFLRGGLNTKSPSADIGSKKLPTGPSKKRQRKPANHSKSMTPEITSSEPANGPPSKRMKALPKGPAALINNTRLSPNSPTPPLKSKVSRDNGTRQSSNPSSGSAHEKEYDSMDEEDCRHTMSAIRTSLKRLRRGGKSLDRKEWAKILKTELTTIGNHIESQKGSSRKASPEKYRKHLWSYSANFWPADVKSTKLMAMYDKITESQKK

Consider `CCn1cnnc1CNC(=O)c1cc(Cl)ccc1O`, for which the Percent Effect in assay [1] was -2.03%; in assay [2] it was 8.86%; in assay [3], 6.87%; in [4], -0.716%; in the assay with Trypanosoma cruzi it was -5.44%; in [5], -7.1%. Moreover, the Percent Effect in [6] was 17%; in the assay listed under Homo sapiens, 11.3%; in assay [7], 5.21%; in assay [8], -15.2%; in assay [9], -14%.
As to `O=C(CCc1cscn1)N1CCCC1c1noc(C2CC2)n1` (stereo unspecified), the Percent Effect was -5.78% in assay [1]; 16.2% in assay [2]; -11.8% in [3]; 6.15% in assay [4]; -1.42% in the assay on Trypanosoma cruzi; -2% in assay [5]. The Percent Effect is 11.3% in assay [6]; 6.02% in the assay filed under Homo sapiens; 12.3% in [7]; 16.1% in [8]; -5.15% in assay [9].
`CCS(=O)(=O)NC[C@]12COC[C@H]1CN(Cc1cccc(OC)c1)C2`: the Percent Effect is -2.67% in [1]; -2.7% in assay [2]; 2.37% in assay [3]; 5.65% in assay [4]; 6.16% with Trypanosoma cruzi; -4.14% in assay [5]. The Percent Effect in assay [6] is 7.93%; in the assay filed under Homo sapiens it was 11.7%; in assay [7], 0%; in assay [8] it was 5.13%; in assay [9], 14.6%.
`CN1CCN(C(=O)CC2CCN(CCc3ccccn3)CC2)CC1`: the Percent Effect in [1] was -2.81%; in assay [2], 5.2%; in [3] it was 3.53%; in assay [4] it was 5.15%; in the assay with Trypanosoma cruzi, 5.58%; in assay [5], 4.84%. Also, the Percent Effect in assay [6] was 3.48%; in the assay listed under Homo sapiens, 9.07%; in assay [7] it was 6.67%; in assay [8] it was 18.8%; in [9], -17.3%.
Take `Cc1cccc(C(=O)NCCCN2CCN(c3ccccc3)CC2)c1`: the Percent Effect in assay [1] is -2.4%; in [2], 10.4%; in assay [3], -2.04%; in assay [4], -11.3%; in the assay with Trypanosoma cruzi, -7%; in assay [5], 5.81%. For the same molecule, the Percent Effect is 12.7% in assay [6]; 13.6% in the assay listed under Homo sapiens; 1.06% in assay [7]; 8.97% in assay [8]; -9.93% in assay [9].
For the molecule `CC(=O)c1ccc(OCC(=O)NC(C)CCc2ccco2)cc1` (stereo unspecified), the Percent Effect was -0.558% in [1]; 5.41% in assay [2]; 7.91% in assay [3]; -3.5% in [4]; -7.34% with Trypanosoma cruzi; 1.91% in [5]. Further, the Percent Effect in assay [6] was 19.8%; in the assay listed under Homo sapiens, 6.38%; in assay [7], 3.7%; in assay [8] it was 2.44%; in [9], -1.85%.
For `Cn1cc(N2CCC3(CCN(Cc4nccs4)C3)C2=O)cn1` (stereo unspecified), the Percent Effect in [1] is -2.64%; in assay [2], 2.7%; in [3], 4.13%; in assay [4] it was -6.07%; with Trypanosoma cruzi, -4.2%; in assay [5], 0.319%. Also, the Percent Effect was 16.4% in assay [6]; -1.48% in the assay listed under Homo sapiens; 4.32% in assay [7]; 10.3% in assay [8]; -0.716% in assay [9].
Consider `c1cnc(N2CCC3(CCN(Cc4ccncc4)CC3)CC2)nc1`, for which the Percent Effect in [1] is -0.982%; in assay [2], 0%; in [3], 7.11%; in [4], 7.41%; in the assay with Trypanosoma cruzi it was -2.25%; in assay [5], -4.14%. Also, the Percent Effect in assay [6] was 13.1%; in the assay filed under Homo sapiens, -0.931%; in assay [7], 1.08%; in assay [8], 5.13%; in assay [9], 13%.
In the case of `Cc1cnn(CCNCc2csc(-c3cccs3)n2)c1`, the Percent Effect in [1] was -2.47%; in assay [2], -2.63%; in [3], 5.67%; in assay [4] it was 8%; in the assay on Trypanosoma cruzi, -0.564%; in assay [5], -1.92%. In addition, the Percent Effect in assay [6] was 13.7%; in the assay filed under Homo sapiens, 0.0858%; in [7] it was -3.43%; in assay [8], 0%; in assay [9], 6.81%.
Consider `CSc1nccn1-c1cccc(C(=O)NCCCN2CCOCC2)c1`, for which the Percent Effect in assay [1] is -3.34%; in assay [2], 18.4%; in assay [3], 0.67%; in [4], -6.16%; with Trypanosoma cruzi it was 1.21%; in assay [5] it was -2.52%. For the same molecule, the Percent Effect was 16.5% in assay [6]; 5.76% in the assay filed under Homo sapiens; 7.39% in [7]; 18.5% in [8]; -4.95% in assay [9].
In the case of `Cc1cccc(C(=O)N(C)Cc2cc(Br)cs2)n1`, the Percent Effect in assay [1] was -6.38%; in assay [2] it was 5.26%; in [3] it was 7.43%; in assay [4] it was 4.27%; with Trypanosoma cruzi, 4.77%; in assay [5], 0%. The Percent Effect in assay [6] is 12.8%; in the assay listed under Homo sapiens, -26.6%; in [7], 4.25%; in [8], 7.79%; in [9] it was 0.914%.
